Compounds with a hit are over-represented: about 3.7% of the library has one in this group of screens.
esBAF inh: inhibitors of esBAF chromatin remodeling in mouse ES cells; Bmi1-luciferase knock-in reporter, 24 h; 100% = twice the neutral-well signal; reporter increase, % at 12.5 µM; hit rate 2% among 350,000; in the data active = activation above about 40%; inconclusive = no clear call, values can overlap the other calls;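 also: 0% = median of the plate's neutral control wells and 100% = double that signal; a rise in the Bmi1 reporter signal indicates esBAF inhibition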
rRNA inh HTS: selective bacterial rRNA inhibition in E. coli | GFP signal change (wild-type ribosome), % (no concentration beside the values) | AID 720706 | E. coli WT GFP vs humanized-ribosome RFP mutants, fluorescence, 24 h; active compounds read low; DMSO median 0, no signal -100 | hit rate 1.6% among 350,000;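 active = significant combined selectivity score with lowered wild-type GFP, culture density cut under 30%, mutant RFP and density less affected; inactive = any of these conditions unmet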
MLL AF4-AF9 inh: inhibitors of human MLL-AF4/AF9 interaction. hit rate 0.47% among 350,000. inhibition, % at 10 µM. AID 651704. AlphaScreen, biotin-AF4 peptide binding to FLAG-AF9. P42568;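 active = every replicate reaching a set inhibition limit, whatever the replicate mean, cut at about 25% in these data; inconclusive = mean inhibition reaches that limit but some replicates miss it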;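 also: 0% = plate neutral control median and 100% = total signal loss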
Target sequence (P42568 whole entry, looked up): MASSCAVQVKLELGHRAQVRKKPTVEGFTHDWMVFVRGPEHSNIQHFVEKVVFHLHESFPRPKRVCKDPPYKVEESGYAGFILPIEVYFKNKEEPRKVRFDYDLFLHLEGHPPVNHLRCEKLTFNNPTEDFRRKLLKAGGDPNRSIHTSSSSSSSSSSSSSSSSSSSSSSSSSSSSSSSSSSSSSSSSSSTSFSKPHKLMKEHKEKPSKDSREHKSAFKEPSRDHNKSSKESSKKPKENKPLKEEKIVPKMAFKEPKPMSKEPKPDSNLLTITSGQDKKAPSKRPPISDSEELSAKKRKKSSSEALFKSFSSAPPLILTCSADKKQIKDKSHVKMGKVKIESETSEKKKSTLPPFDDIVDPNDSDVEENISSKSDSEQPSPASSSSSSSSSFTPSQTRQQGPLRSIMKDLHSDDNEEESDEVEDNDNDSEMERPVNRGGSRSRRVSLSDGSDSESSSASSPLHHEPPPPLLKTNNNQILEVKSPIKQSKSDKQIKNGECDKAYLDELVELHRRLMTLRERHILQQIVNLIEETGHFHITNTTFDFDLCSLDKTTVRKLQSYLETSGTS
Wnt bcat act: activators of Wnt/beta-catenin signaling | Wnt/beta-catenin reporter cell assay, activator, plate reader | activation, % at 9.35 µM | hit rate 1.2% among 300,000 | AID 743398; in the data active = activation above about 30%, passing the limit was not always enough; inconclusive = no clear call, values can overlap the other calls;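 also: 0% = neutral control wells and 100% = positive control wells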
MITF TRPM1 HTS: MITF TRPM1 promoter activation in melanoma cells; SK-MEL-5 TRPM1-promoter luciferase, 24 h; % of positive control, neutral wells = 0; activation, % at 12.5 µM; hit rate 0.75% among 300,000;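 active = mean activation of at least 80% with every replicate also reaching 80%; inconclusive = mean reaches 80% but some replicate falls short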;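 also: 0% = neutral control wells and 100% = parthenolide positive control wells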
An asterisk follows results filed as active; ? = inconclusive; · = not tested or not shown; ! = not active in a repeat.

SMILES	esBAF inh	rRNA inh HTS	MLL AF4-AF9 inh	Wnt bcat act	MITF TRPM1 HTS
C[C@@H]1CN([C@@H](C)CO)C(=O)c2cccc(NC(=O)c3ccncc3)c2O[C@@H]1CN(C)Cc1ccc(-c2ccccc2)cc1	-6.3	-19.1*!	3.3	-2.0	-6.2
O=C(C[C@H]1C[C@H]2c3cc(NC(=O)NC4CCCC4)ccc3O[C@H]2[C@H](CO)O1)NC1CCCCC1	3.5	1.7	0.6	·	·
CCOC(=O)c1c(C)[nH]c(C(=O)COC(=O)C2(C)CC2(Cl)Cl)c1C (stereo not drawn)	76.1*	·	·	50.1*	78.1
Cc1nc2c3ccccc3nc(NNC(=O)CCC(=O)N3CCN(c4ccccc4F)CC3)n2n1	-6.9	-0.2	-0.5	-0.9	-2.0
CC(c1nccs1)N(C)C(=O)c1cn(Cc2cccc3ccccc23)nn1 (stereo not drawn)	48.3*	-4.9	-14.6	8.1	43.3
S=C(NCCN1CCOCC1)N/N=C/c1cccs1	4.2	12.4	8.6	1.3	-7.0
O=[N+]([O-])c1cccc(CSc2nc3ccccc3[nH]2)c1	·	·	·	·	34.9
Cc1ccc(NC(=S)N/C(=N/S(=O)(=O)c2ccccc2)c2ccccc2)cc1	54.9*	5.4	1.2	-3.3	36.8
C/C(=N\N1CCN(C2c3ccccc3-c3ccccc32)CC1)c1cccnc1	7.4	·	·	·	·
COc1ccc(-c2nc(-c3cccc(C)c3)no2)cc1OC	46.1*	·	-1.9	17.2	38.4
Cc1ccc(C(=O)O/N=C(\N)c2ccc(Br)cc2)cc1C	53.1*	·	·	·	54.5
O=C(Nc1ccc2c(c1)[C@H]1C[C@H](CC(=O)N3CCOCC3)O[C@@H](CO)[C@H]1O2)c1ccc2c(c1)OCO2	-4.0	2.2	·	·	·
CSc1ncccc1C(=O)OCC(=O)c1cc(C)n(C)c1C	24.7	·	3.1	53.5*	91.7*
Clc1ccccc1-c1nc2nc3ccccc3nc2n1-c1ccc2c(c1)OCO2	·	-26.5*	0.2	-2.5	-8.1
COc1ccccc1NC(=O)Nc1ccc(C(=O)N2CCCCC2)cc1	36.8	-12.1	0.8	15.1	111.1*
CCOC(=O)CC(=O)COc1nc2cc3c(nc2o1)CCCC3	59.3*	-4.2	-5.5	0.4	·
O=C(O)c1cc(N/N=C/c2ccc(OCc3ccccc3)cc2)ccc1Cl	·	9.1	0.9	12.1	57.8
CCOc1ccc(C2=C(C=C(C#N)C#N)C(c3ccccc3)c3ccccc3O2)cc1 (stereo not drawn)	·	6.1	10.1	-1.5	-16.8
Cc1ccc(-c2nnc(N(C)C(=O)c3cccnc3)s2)cc1	·	·	·	27.5	29.1
Cc1ccc(N2CN=C(c3ccccc3)NC2=S)cc1	56.9*	·	·	·	59.6
CN(C1=NC(=O)C(CC(=O)O)S1)c1ccc(O)cc1 (stereo not drawn)	·	25.4	0.1	-1.3	-1.9
Clc1ccc(-c2cn3cc(Cl)ccc3n2)cc1	·	2.3	-2.7	20.9	8.9
COc1ccc(-c2cn(Cc3ccc(C(N)=O)cc3)c(-c3ccncc3)n2)cc1	76.5*	-5.7	2.6	47.0*	106.1*
Cc1nc2nc(-c3cccs3)cn2nc1C	·	·	·	46.7*	·
CC(=O)Nc1ccc(NC(=O)c2ccc(COc3ccc(C)cc3)o2)cc1	?	13.0	-3.1	1.9	7.2
SMILES	esBAF inh	rRNA inh HTS	MLL AF4-AF9 inh	Wnt bcat act	MITF TRPM1 HTS
CCOc1cc(/C=C/C(=O)NCCc2ccc(S(N)(=O)=O)cc2)ccc1OCC(C)C	-6.8	-3.7	-0.8	-5.5	-6.1
C[C@H](CO)N1C[C@H](C)[C@@H](CN(C)C(=O)Nc2ccc3c(c2)OCO3)OCCCC[C@H](C)Oc2ccc(NC(=O)c3ccncc3)cc2C1=O	54.0*	-3.2	-2.3	·	·
CC(=O)Oc1ccc2c(c1)C(=O)c1ccccc1CO2	·	·	·	6.6	1.7
COc1ccc(-c2cc(=O)c3ccccc3[nH]2)cc1	9.6	8.2	-12.9	7.1	9.7
Oc1ccc(N=Nc2ccc3c(c2)OCCO3)c(O)c1	·	-38.0*	0.9	0.0	15.2
Cc1ccc(C(=O)COC(=O)c2ccc(O)cc2)cc1	·	-26.6*	-1.4	22.5	?
Cc1ccc(-n2ncc(C(=O)NCC3CCN(C4CCCC4)C3)c2C2CCN(C(=O)OC(C)(C)C)CC2)cc1C (stereo not drawn)	7.6	1.7	6.7	-2.0	-3.5
Cn1cc(Cl)c(C(=O)NNC(=S)NC2CCCCC2)n1	2.1	·	·	·	-10.4
O=C(Nc1ccc(F)cc1F)c1cc2ccccc2oc1=O	19.7	8.8	-2.5	49.9*	·
CC(C)(C)c1ccc(OCc2ccc(C(=O)NCc3cccnc3)o2)cc1	?	-52.6	2.7	51.3*	59.3
C[C@@H]1CN([C@@H](C)CO)C(=O)c2cccc(NS(=O)(=O)c3cccs3)c2O[C@@H]1CN(C)S(=O)(=O)c1ccc(F)cc1	4.0	-3.3	0.3	·	·
O=C(O)c1ccc(C=NNC(=O)c2cccc3ccccc23)cc1	·	1.1	-0.1	-6.8	0.8
Cc1onc(-c2ccccc2)c1C(=O)Nc1ccc(NC(=O)c2c(-c3ccccc3)noc2C)cc1	·	0.2	-0.6	-1.3	·
CCCn1c2ccccc2c2nc3ccccc3nc21	·	·	·	17.0	11.4
Cc1ccc2c(c1)c(C)c(C)n2CC(O)Cn1nnc2ccccc21 (stereo not drawn)	63.5*	·	·	?	·
COc1ccc(NC(=O)C2C(c3ccc4c(c3)OCO4)=Nc3ccccc3N2C(C)=O)cc1 (stereo not drawn)	·	-3.7	·	35.5*	·
C[C@@H]1CCCCO[C@@H](CN(C)Cc2ccccc2)[C@H](C)CN([C@@H](C)CO)C(=O)c2cc(NC(=O)Nc3ccccc3)ccc2O1	1.2	0.6	11.9	·	·
CC(=O)Nc1cn(-c2ccccc2)nc1-c1ccccc1	-0.2	2.2	0.3	-1.3	-12.3
Cc1csc(=NC(=O)c2ccccc2)n1Cc1ccco1	-5.1	-22.8	7.2	-3.9	14.2
Cc1cccnc1Nc1nc(-c2ccc(O)cc2)cs1	57.7*	·	·	·	101.2*
Cc1ccc2c(c1)COc1c3ccc(C(=O)NC(C)C)cc3nn1-2	84.0*	-4.1	·	46.3*	89.4*
CC1(c2nnc(-c3cccc(Cl)c3)o2)CC(c2c(Cl)cccc2Cl)=NO1 (stereo not drawn)	0.4	·	·	-3.9	1.1
COc1cccc(C(=O)N=c2sc3c(C)ccc(OC)c3n2C)c1	47.6*	2.4	-3.7	19.7	54.0
O=S(=O)(Nc1cccc(-c2ccc(N3CCCCCC3)nn2)c1)c1ccc(C(F)(F)F)cc1	55.7*	-13.7	-0.4	-0.9	51.4
CCOC(=O)CC1=NN(c2ccccc2)C(=O)C1=c1sc(=C2SC(C)=C(C)N2CC)c(=O)n1CC	·	10.1	39.6*	-0.2	-1.6
SMILES	esBAF inh	rRNA inh HTS	MLL AF4-AF9 inh	Wnt bcat act	MITF TRPM1 HTS
O=C(NCC[C@@H]1CC[C@@H](NC(=O)C2CCC2)[C@@H](CO)O1)c1ccc(F)cc1	-4.5	0.7	-3.2	·	·
O=C(NNC(=O)c1cc2ccccc2oc1=O)c1ccccc1	54.7*	0.9	-0.2	8.8	·
CCN(CC)C(=O)Cn1c(=O)n(Cc2ccccc2Cl)c2c1c(=O)n(C)c(=O)n2C	12.0	·	·	·	-2.1
CC1=C(C(=O)N(C)C)CC(CC(=O)NC2CCCCC2)C(=O)N1CCC1=CCCCC1 (stereo not drawn)	70.2*	0.2	-0.2	-2.1	·
COC(=O)c1cc(-c2cccs2)nn1-c1ccccc1	·	-28.9*	-3.2	-0.6	-1.6
CC1CC(Nc2ccccc2)c2ccccc2N1C(=O)c1ccco1 (stereo not drawn)	5.7	-27.6*	6.5	6.9	-6.4
CC(C)[C@H](NC(=O)c1ccccc1)C(=O)OCC(=O)c1ccc(S(=O)(=O)N2CCCCC2)cc1	6.8	5.2	-4.2	-3.7	-7.4
CC(c1nccs1)N(C)C(=O)CCc1nnc(-c2ccc(-c3ccccc3)cc2)o1 (stereo not drawn)	·	-15.3	·	8.4	-2.5

Bioassay records as filed in PubChem.
